Assay results taken from PubChem BioAssay (NCI).
The panel holds about 83,000 compounds, 20% with a hit somewhere; the sample as a whole holds those more often.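 Interpretation: 100, growth as untreated; towards 0, rising growth inhibition; 0, no net growth; 0 to -100, cell death. Compounds scoring below 10 were considered active.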 Active and inactive are the calls of the source.

Key:
Assay in all cases: NCI-60 one-dose screen, 48 h (100 = growth as untreated, 0 = no growth, -100 = all killed)
Conditions in all cases: 10 µM unless noted
[1] = system: SK-MEL-2 melanoma
[2] = system: EKVX NSCLC
[3] = system: SN12C renal
[4] = system: UO-31 renal
[5] = system: TK-10 renal
[6] = system: ACHN renal
[7] = system: CAKI-1 renal
[8] = system: A498 renal
[9] = system: CCRF-CEM leukemia
[10] = system: MOLT-4 leukemia
[11] = system: SR leukemia
[12] = system: RPMI-8226 leukemia
[13] = system: OVCAR-8 ovarian
[14] = system: OVCAR-5 ovarian
[15] = system: OVCAR-4 ovarian
[16] = system: SK-OV-3 ovarian
[17] = system: OVCAR-3 ovarian
[18] = system: HS 578T breast
[19] = system: NCI/ADR-RES ovarian
[20] = system: IGROV1 ovarian

Measured: growth

C=C(C)[C@@H]1CCC[C@]2(C(=O)O)CC[C@]3(C)[C@@H](CC[C@@H]4[C@@]5(C)C/C(=C/c6ccncc6)C(=O)C(C)(C)[C@@H]5CC[C@]43C)[C@@H]12
inactive: [1] 48.3% | [2] 24.9% | [3] 25.7% | [4] 19.7% | [5] 52.2% | [6] 26.8% | [7] 31.4% | [8] 57.7% | [13] 24.9% | [14] 47.9% | [15] 28.4% | [16] 78% | [17] 11.5% | [18] 53% | [19] 37.5%
active: [9] 0.771% | [10] 6.38% | [11] 3.51% | [12] -9.5%

N#Cc1cncc(-c2ccc3ncnc(Nc4cccc(Cl)c4)c3c2)c1
inactive: [1] 90.5% | [2] 40.7% | [3] 82.9% | [4] 71% | [5] 43.9% | [6] 58.6% | [7] 66.1% | [8] 33.4% | [9] 101% | [10] 87.5% | [11] 74.3% | [12] 80.3% | [13] 49.1% | [14] 85% | [15] 41.5% | [16] 53.4% | [17] 58% | [18] 61.2% | [19] 72.8%

O=C(CCSc1nnc2n(Cc3ccccc3)c(=O)c3c4c(sc3n12)CCCC4)N1CCN(c2ccccc2)CC1
inactive: [1] 99.1% | [2] 91.8% | [3] 94.8% | [4] 94.5% | [5] 101% | [6] 93.2% | [7] 92.8% | [8] 106% | [9] 127% | [10] 111% | [11] 121% | [12] 112% | [13] 110% | [14] 91.7% | [15] 115% | [16] 108% | [20] 103% | [17] 95.9% | [19] 96.1%

CNC(=O)c1cc(Oc2ccc3c(c2)sc2nc(-c4ccc(OC)cc4)cn23)ccn1
inactive: [1] 44.2% | [2] 52.7% | [3] 69.7% | [4] 52.2% | [5] 21.1% | [6] 83.8% | [7] 85.5% | [8] 16.9% | [9] 66.9% | [10] 76.6% | [11] 38% | [12] 20.2% | [13] 52.4% | [14] 36% | [15] 65.8% | [16] 16.8% | [18] 76.8% | [19] 71.3%
active: [17] 4.08%

CCN1C(=O)N(CC)C2C1NC(=S)N2/N=C/c1ccc(OC)cc1 (stereo not given)
inactive: [1] 65% | [2] 79.6% | [3] 62.6% | [4] 51.8% | [5] 79.8% | [6] 64% | [7] 32.9% | [8] 29.9% | [9] 52.8% | [10] 47.7% | [11] 24.1% | [12] 85.4% | [13] 70.4% | [14] 82.7% | [15] 81% | [16] 57% | [17] 17.1% | [18] 47.5% | [19] 57.4%

COc1cc(-c2nc3c(ncc4ccc(=O)n(-c5ccccc5)c43)s2)cc(OC)c1OC
active: [8] 6.71%
inactive: [1] 88.4% | [2] 53.3% | [3] 73.9% | [4] 24.9% | [5] 54% | [6] 79% | [7] 67.4% | [9] 74.1% | [10] 69.5% | [11] 74.5% | [12] 52.9% | [13] 88.3% | [14] 73.5% | [15] 72.8% | [16] 80% | [17] 79.7% | [18] 52.6% | [19] 73.1%

Nc1nc(N)c2c(n1)NC(c1cccc(Nc3ccnc4cc(C(F)(F)F)ccc34)c1)CC(c1ccccc1)=N2 (stereo not given)
inactive: [1] 35.1% | [2] 51.5% | [3] 65.4% | [4] 62.6% | [5] 83.1% | [7] 42.7% | [8] 77.8% | [9] 32.4% | [13] 63% | [14] 113% | [15] 57.8% | [16] 65.3% | [20] 59.4% | [17] 45.3% | [18] 53.7% | [19] 70.2%
active: [10] 6.47% | [11] 4.11% | [12] 9.67%

COc1ccc(C2CC(c3cc(OC)c(OC)c(OC)c3)=NO2)cc1OCCCCOc1cc2c(cc1OC)C(=O)N1CCC[C@H]1C=N2 (stereo not given in full)
inactive: [2] 16.8% | [3] 32.2% | [4] 19.5% | [7] 11.1% | [9] 69.3% | [12] 17.1% | [13] 26.1% | [14] 17.9% | [15] 13.8% | [16] 22% | [19] 19.8%
active: [1] -35.2% | [5] -13.6% | [8] -67.3% | [10] 7.66% | [11] -18.1% | [20] -21.5% | [17] 0.847% | [18] 0.334%

NC(=O)c1cccc([C@@H]2O[C@H](CO)[C@@H](O)[C@H]2O)c1
inactive: [1] 103% | [2] 99% | [3] 94.1% | [4] 52.1% | [5] 55.5% | [7] 80.9% | [8] 86.6% | [9] 11% | [11] 84% | [14] 102% | [16] 28.7% | [20] 110% | [17] 70.6% | [19] 23.8%
active: [10] -1.79% | [12] -25.7% | [13] 9.76% | [15] -20.6% | [18] 5.46%

O=c1c2c3c(sc2n2c(-c4cc(-c5ccccc5)no4)nnc2n1Cc1ccccc1)CCCC3
active: [4] -41.9% | [7] -67.8% | [20] -11.9%
inactive: [1] 119% | [2] 80% | [3] 90.8% | [5] 120% | [8] 82.2% | [9] 34.8% | [10] 55% | [11] 55.7% | [12] 53.5% | [13] 40.9% | [14] 82.8% | [15] 87.6% | [16] 124% | [17] 78.7% | [18] 101% | [19] 80.6%

COc1cccc(C(=O)NNc2nc(Cl)nc(Cl)n2)c1
inactive: [1] 96.3% | [2] 98% | [3] 100% | [4] 88.4% | [5] 104% | [6] 101% | [7] 96.1% | [8] 96.6% | [9] 101% | [10] 101% | [11] 101% | [12] 95.7% | [13] 95.4% | [14] 101% | [15] 107% | [16] 102% | [17] 106% | [18] 95.3% | [19] 104%

CNC1=C([N+](=O)[O-])C(c2ccc(OC)cc2)C(C#N)=C(c2cccs2)O1 (stereo not given)
inactive: [1] 119% | [2] 104% | [3] 105% | [4] 80.6% | [5] 124% | [6] 109% | [7] 94.2% | [8] 117% | [9] 108% | [10] 101% | [11] 112% | [12] 111% | [13] 103% | [14] 108% | [15] 100% | [16] 110% | [17] 99.4% | [18] 106% | [19] 107%

COc1ccc(/C=C/c2ccc3ccccc3n2)c(OC)c1
inactive: [1] 48.3% | [2] 79.3% | [3] 80.1% | [4] 65.4% | [5] 111% | [6] 87% | [7] 73.6% | [8] 59.5% | [9] 49% | [10] 58.3% | [11] 29.4% | [12] 74.7% | [13] 92.5% | [14] 86.5% | [15] 95.9% | [16] 88.6% | [17] 74% | [18] 85.5% | [19] 49.7%

CN(Cc1cc(Br)cc(Br)c1O)Cc1cc(Br)cc(Br)c1O
inactive: [1] 51% | [2] 54.8% | [3] 45.1% | [4] 23.4% | [5] 40.6% | [7] 24.6% | [8] 66.5% | [9] 18.2% | [10] 21.5% | [11] 33.8% | [12] 27.6% | [13] 16.6% | [14] 68.9% | [15] 15.7% | [16] 56.4% | [20] 29.9% | [18] 58.9%
active: [17] 4.97% | [19] 9.38%

COc1ccc(C(=S)N2CCN(c3ccc(Cl)cc3)CC2)cc1
inactive: [1] 97.7% | [2] 130% | [3] 85.4% | [4] 81.9% | [5] 101% | [7] 105% | [8] 107% | [9] 90.3% | [10] 76.8% | [11] 90.5% | [12] 94% | [13] 98.2% | [14] 93.8% | [15] 102% | [16] 98.5% | [20] 109% | [17] 114% | [18] 105% | [19] 97.6%
